In PubChem BioAssay (EPA / NIEHS):
The source made the active and inactive calls. How the source made its calls: active means hit-call score of the fitted dose curve at least 0.9, where 1 is the maximum; inactive means score below 0.9.

What follows are compounds tested against Nuclear respiratory factor 1 (Homo sapiens) (UniProt Q16656) (assay: ATG_NRF1_CIS: Attagene CIS-FACTORIAL HepG2 Assay for human Nuclear Respiratory Factor 1 (NRF1) Orphan Gene (AID 2282987)). Settings: HepG2 NRF1 cis-element reporter, Attagene multiplex; actives raise or lower the signal.
Sequence of Nuclear respiratory factor 1 (Homo sapiens) (Q16656 whole entry, looked up): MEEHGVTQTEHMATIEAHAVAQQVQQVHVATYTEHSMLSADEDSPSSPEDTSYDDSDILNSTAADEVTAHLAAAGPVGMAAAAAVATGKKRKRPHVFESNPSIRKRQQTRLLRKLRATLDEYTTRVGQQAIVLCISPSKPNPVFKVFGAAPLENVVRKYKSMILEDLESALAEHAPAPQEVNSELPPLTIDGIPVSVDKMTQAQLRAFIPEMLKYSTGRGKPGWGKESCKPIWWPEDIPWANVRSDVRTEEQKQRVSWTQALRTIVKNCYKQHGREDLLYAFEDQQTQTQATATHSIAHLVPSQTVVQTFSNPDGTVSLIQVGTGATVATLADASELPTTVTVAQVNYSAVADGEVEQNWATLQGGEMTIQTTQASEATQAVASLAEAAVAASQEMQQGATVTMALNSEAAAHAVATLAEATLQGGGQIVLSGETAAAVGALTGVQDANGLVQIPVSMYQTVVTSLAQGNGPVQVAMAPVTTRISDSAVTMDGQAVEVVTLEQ
Experimental: ATG_CIS is a cell-based, multiplexed-readout assay that uses HepG2, a human liver cell line, with measurements taken at 24 hours after chemical dosing in a 24-well plate.ATG_NRF1_CIS is one of 52 assay component(s) measured or calculated from the ATG_CIS assay. It is designed to make measurements of mRNA induction, a form of inducible reporter, as detected with fluorescence intensity signals by Reverse transcription polymerase chain reaction (RT-PCR) and Capillary electrophoresis technology.Data from the assay component ATG_NRF1_CIS was analyzed into 1 assay endpoint. This assay endpoint, ATG_NRF1_CIS, was analyzed with bidirectional fitting relative to DMSO as the negative control and baseline of activity. Using a type of inducible reporter, measures of mRNA for gain or loss-of-signal activity can be used to understand the reporter gene at the transcription factor-level as they relate to the gene NRF1. Furthermore, this assay endpoint can be referred to as a primary readout, because this assay has produced multiple assay endpoints where this one serves a reporter gene function. To generalize the intended target to other relatable targets, this assay endpoint is annotated to the dna binding intended target family, where the subfamily is nuclear respiratory factors.
Human liver HepG2 cells are transiently transfected with multiple reporter transcription units (MRTUs) in 6-well plates using FuGene 6 reagent (Roche; 3 ml FuGene/1 mg DNA). The MRTU constructs are regulated by a cis-regulating element (promoter). […] A major difference between the CIS and TRANS system is that in CIS activities of endogenous TFs are measured, whereas the TRANS assay evaluates changes in activities of exogenous, chimeric NR-Gal4 proteins. […] At the end of 24 hour incubation, total RNA was isolated using TriZol reagent (Invitrogen). The isolated RNA is then reverse-transcribed using oligo(dT) primer and Mo-MLV reverse transcriptase (Invitrogen) with DNAse I (Ambion) treatment for 30 min. The one-tenth of the produced cDNA was amplified by PCR using Taq DNA polymerase (Invitrogen) and two reporter sequence-specific primers. The PCR products were fluorescently labeled by primer extension with 6-arboxyfluorescein (6-FAM) 5'-labeled reporter sequence-specific primer (2 min at 95 C, 20 s at 68 C and 10 min at 72 C) and these products were digested with 5U of HpaI (New England Biolabs) for 2h at 37 C. The fragments were purified using Qiaquick PCR columns (Qiagen), analyzed on an ABI 3130xL genetic analyzer (Applied Biosystems) with peak positions identified by using a set of X-rhodamine (ROX)-labeled MapMarker1000 molecular weight standards (BioVentures). The raw capillary electrophoresis data was processed using Attagraph software (Attagene).
For CCC[Si](OC)(OC)OC, the outcome was “inactive”. With CCCCC(CC)COC(=O)/C=C/c1ccc(OC)cc1 (stereo not given) the outcome was “inactive”. For Nc1ccc(O)c([N+](=O)[O-])c1, the outcome was “inactive”. In the case of Cn1ccnc1, the outcome is reported as “inactive”. In the case of COC(Cc1ccccc1)OC, the outcome is reported as “inactive”. In the case of N=C1C=CC(=C(c2ccc(N)cc2)c2ccc(N)cc2)C=C1, the AC50 is reported as 100 µM (active). CCC(C)(O)CCCC(C)C (stereo not given) was tested, and the outcome was “inactive”. Oc1c(Cl)cc(Cl)c(Cl)c1Cl was tested, and the outcome was “inactive”. Oc1ccccc1Cc1ccccc1O was tested, and the outcome was “inactive”. For C[Si]1(C)O[Si](C)(C)O[Si](C)(C)O[Si](C)(C)O[Si](C)(C)O1, the outcome was “inactive”. O=C(O)CCCC(=O)O was tested, and the outcome was “inactive”. For CC(C)c1ccc(O)c(C(C)C)c1, the outcome was “inactive”. With C[Si](C)(C)N[Si](C)(C)C the outcome was “inactive”. CCOC(=O)c1ccc(C)cc1 was tested, and the outcome was “inactive”. C=CCNCC=C was tested, and the outcome was “inactive”. In the case of CCOC(=O)c1ccccc1C, the outcome is reported as “inactive”. CC(=O)c1ccccc1O was tested, and the outcome was “inactive”. In the case of CO[Si](C)(C)OC, the outcome is reported as “inactive”. With CCc1occc(=O)c1O the outcome was “inactive”. With N#CC1(N)CCCCC1 the outcome was “inactive”. CCC(C)C(=O)OCCc1ccccc1 (stereo not given) was tested, and the outcome was “inactive”. For CC(C)(O)Cc1ccccc1, the outcome was “inactive”. CCCCCCCCCC(C)=O was tested, and the outcome was “inactive”. In the case of COc1nccnc1CC(C)C, the outcome is reported as “inactive”. With c1ccc2c(c1)[nH]c1ccccc12 the outcome was “inactive”. With CCNc1nc(NC(C)(C)C)nc(OC)n1 the outcome was “inactive”. In the case of CC(C)(CO)COC(=O)C(C)(C)CO, the outcome is reported as “inactive”. For COC(C=C(C)CCC=C(C)C)OC, the outcome was “inactive”. CC(C)(C)C1CCC(=O)CC1 was tested, and the outcome was “inactive”. In the case of CCOC(=O)CC(=O)c1ccccc1, the outcome is reported as “inactive”. Fc1ccc(Br)cc1 was tested, and the outcome was “inactive”. With CC(CC=O)CC(C)(C)C (stereo not given) the outcome was “inactive”. With CCCCOC(=O)C(C)CC (stereo not given) the outcome was “inactive”. With CCCC=C(C=O)CC the outcome was “inactive”. O=S(=O)(O)c1ccc(N=Nc2c(O)ccc3ccccc23)cc1 was tested, and the outcome was “inactive”. In the case of C=Cc1cccc(C)c1, the outcome is reported as “inactive”. For CCC1(C)C(=O)N(Cl)C(=O)N1Cl (stereo not given), the outcome was “inactive”. Cc1noc(NS(=O)(=O)c2ccc(N)cc2)c1C was tested, and the outcome was “inactive”. For CCCC(C)C(=O)OCC (stereo not given), the outcome was “inactive”. O=C(OCc1ccccc1)c1ccc(O)cc1 was tested, and the outcome was “inactive”.
